Results: PubChem BioAssay (NCATS)
Records with an inconclusive call do not appear. A call without a number means that no potency is given here. Active and inactive are the calls of the source. Calls follow the shape of the dose curve; as a rule, active = well fitted inhibition curve with a large enough effect; inconclusive = small, poorly fitted or top-dose-only effect; inactive = flat fitted curve, though single readings scatter. Where a SMILES comes first, the peptide text is derived from it. Bridges are numbered along the chain shown (N, C = ends). [ ]: non-standard residue; d: D form. Orn = NCCC[C@H](N)C(=O)O; Mpa = O=C(O)CCS

Experiment: P-glycoprotein substrates identified in KB-8-5-11 adenocarcinoma cell line, qHTS therapeutic library screen (AID 1346987); also: nearly all actives have a fitted effect of over 65% in size
Conditions: KB-8-5-11 (P-gp overexpressing) viability, CellTiter-Glo, 72 h; series mostly up to 44.5 µM
How it was run: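 In this qHTS, P-gp-rich KB-8-5-11 cells received library compounds across a concentration range. Viability was quantified by luminescence after 72 h at 37 degree C.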
Potency is read from the fitted curve at half-maximal effect.

Row | SMILES | Potency | activity change, negative = cytotoxicity
1 | N#CC(CCCN1CCC(O)(c2ccc(Cl)cc2)CC1)(c1ccccc1)c1ccccc1 | 20.6 µM (active) | 
2 | CCn1c(=O)c(-c2ccc(Cl)cc2Cl)cc2cnc(Nc3ccc(N4CCNCC4)c(F)c3)nc21 | 20.6 µM (active) | 
3 | Cc1ccc(C(=O)Nc2ccc(CN3CCN(C)CC3)c(C(F)(F)F)c2)cc1C#Cc1cnc2[nH]ncc2c1 | 20.6 µM (active) | 
4 | C/C=C/C=C/C(=O)O[C@@H]1C=C2COC(=O)[C@]2(O)[C@@]2(C)CCCC(C)(C)[C@H]12 | inactive | 
5 | COc1cc(N2CCC(N)CC2)ccc1Nc1ncc(Cl)c(-c2c[nH]c3ccccc23)n1 | 4.11 µM (active) | 
6 | COc1ccc(S(=O)(=O)Nc2cc(Cl)cc(Cl)c2OC)cc1N1CCNCC1 | inactive | 
7 | CN=C(NC)NCc1ccccc1 | inactive | 
8 | CC(=O)O[C@H]1[C@@]2(O)C[C@H](C)[C@H](OC(=O)c3ccccc3)[C@@H]2[C@@H](OC(=O)CO)[C@]2(OC(C)=O)C[C@H]3C(=O)C(C)(C)C[C@@H]3[C@@]1(C)[C@H]2OC(C)=O | inactive | 
9 | CCOc1ccc(Cc2nc(-c3c(C)nc4ccccn34)cs2)cc1 | 0.0184 µM (active) | 
10 | CCC/C=C/C=C/C1CC(O)C2(O)C(=O)OCC12 (centres undefined) | inactive | 
11 | Cn1nnnc1SCC1=C(C(=O)O)N2C(=O)[C@@H](NC(=O)[C@H](OC=O)c3ccccc3)[C@H]2SC1 | inactive | 
12 | CC(C)=CCCC1(C)C2CCC1(C)C(O)C2 (centres undefined) | inactive | 
13 | CC1(S(=O)(=O)O)CC(=O)c2ccccc2C1=O (centres undefined) | inactive | 
14 | O=S1(=O)CCN(Cc2cc(NCC3CCOCC3)c3[nH]c(-c4ccccc4)cc3c2)CC1 | inactive | 
15 | CC(C)c1ccc(NC(=O)Cn2cnc3c2c(=O)n(C)c(=O)n3C)cc1 | inactive | 
16 | CNc1cccc(CCOc2ccc3c(c2)CN(CC(F)(F)F)C(=O)[C@H](CC(=O)O)C3)n1 | inactive | 
17 | COc1ccnc(CS(=O)c2nc3cc(OC(F)F)ccc3[nH]2)c1OC (centres undefined) | inactive | 
18 | CCCC(=O)N1CCCN(c2nc(N)c3cc(OC)c(OC)cc3n2)CC1 | inactive | 
19 | CCCCCCOC(=O)/N=C(\N)c1ccc(NCc2nc3cc(C(=O)N(CCC(=O)OCC)c4ccccn4)ccc3n2C)cc1 | inactive | 
20 | CCOc1ccc(C[C@H]2NC(=O)CCSSC[C@@H](C(=O)N3CCC[C@H]3C(=O)N[C@@H](CCCN)C(=O)NCC(N)=O)NC(=O)[C@H](CC(N)=O)NC(=O)[C@H]([C@@H](C)O)NC(=O)[C@H]([C@@H](C)CC)NC2=O)cc1 ([Mpa][dY](Et)ITNCP[Orn]G-NH2; disulfide 1-6) | inactive | 

Row | SMILES | Potency | activity change, negative = cytotoxicity
21 | CCCN(CC)C(CC)C(=O)Nc1c(C)cccc1C (centres undefined) | inactive | 
22 | COC1CCN(c2cccc(-c3cc(NC(C)=O)nc(-n4nc(C)cc4C)n3)n2)CC1 | 20.6 µM (active) | 
23 | C=C1CC2C3CCC4=CC(=O)C=C[C@]4(C)[C@@]3(F)[C@@H](O)C[C@]2(C)[C@@]1(O)C(=O)COC(C)=O (some centres undefined) | inactive | 
24 | C=CC(C)(O)CC/C=C(/C)COC(=O)C(C)C1CCC(C)(C=C)O1 (centres undefined) | inactive | 
25 | C[C@@H](NC(=O)c1ccc(C#Cc2cccc(F)c2)cn1)C(C)(C)O | inactive | 
26 | Cc1cc(F)ccc1-c1nc(NCCN=C(N)NC#N)nc2c1ccc(=O)n2-c1c(F)cccc1F | inactive | 
27 | O=S(O)CO | inactive | 
28 | Nc1nc(NC2CC2)cc(-c2cccc(Cl)c2Cl)n1 | 6.51 µM (active) | 
29 | CS/C=C/C(=O)O[C@@H]1CCC2=CC(=O)C(=C(C)C)C[C@]2(C)[C@H]1C | inactive | 
30 | C=C[C@@]12COC(=O)C(=C)[C@@H]1[C@@H](O)[C@H](C(=C)C(=O)OC)[C@@H](O)C2 | inactive | 
31 | CC(=O)O[C@@H]1[C@@H](O)[C@H](O[C@@H]2[C@@H](O)[C@@H](O)[C@H](O[C@H]3[C@H](O[C@H]4[C@H](O[C@H]5CC[C@@]6(C)C(CC[C@]7(C)C6CC=C6[C@@H]8CC(C)(C)CC[C@]8(C(=O)O)CC[C@]67C)[C@]5(C)CO)O[C@H](CO)[C@@H](O)[C@@H]4O)OC[C@@H](O)[C@@H]3O)O[C@H]2C)OC[C@H]1O (some centres undefined) |  | 7.23% [at 9.29 µM] (inactive)
32 | CCOC(=O)c1cnc2ccc(-c3cncc(NS(=O)(=O)c4ccccc4)c3)cn12 | 4.11 µM (active) | 
33 | CN(C)CCOc1cc(NS(=O)(=O)c2c(Cl)cc(C(F)(F)F)cc2Cl)ccc1Cl | inactive | 
34 | Cc1cc(NC(=O)c2cccc(NC(=O)/C=C/CN(C)C)c2)ccc1Nc1nccc(-c2cccnc2)n1 | inactive | 
35 | Cn1cc(-c2ccc(F)c(C(F)(F)F)c2)nc1C1CCN(c2ncnc3[nH]ncc23)CC1 | inactive | 
36 | CC(C)c1noc(C2CCN(c3ncnc(Nc4ccc(S(C)(=O)=O)cc4F)c3[N+](=O)[O-])CC2)n1 | inactive | 
37 | Cc1cnn(-c2ccccc2)c1NC(=O)COCc1ccccc1 | inactive | 
38 | C=CCC1=C[C@]2(OC)[C@H](C)[C@@H](c3ccc4c(c3)OCO4)O[C@]2(OC)CC1=O | inactive | 
39 | C=C1CC[C@@H]2[C@](C)(CO)[C@H](O)CC[C@@]2(C)[C@@H]1CC(=O)C1=CCOC1=O | inactive | 
